The source made the active and inactive calls.
Columns and labels:
[1] = target: Albumin (Bos taurus) (UniProt P02769); test: compounds binding labelled BSA control protein – biochemical, small-molecule microarray, Alexa647 label, 635/667 nm fluorescence, artefact control for SMM control protein annotation, profiling panel (AID 1118); conditions: BSA-A647 binding, fluorescence 635 nm, higher = more signal;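 also: score merges 667 nm emission intensity and signal-to-noise per printed compound spot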
[2] = probe aXIP binding to arrayed compounds – biochemical, NeuroSMM set, 635/667 nm fluorescence, primary screen (AID 1119); conditions: small-molecule microarray, higher = more signal, called active from +8 up or from −8 down;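 also: probe is the protein aXip251-270 applied at 1 µg/mL to compound-printed slides; binding of probe to printed compounds measured as 667 nm fluorescence plus signal to noise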
[3] = probe aNOTCH3 binding on compound microarray – biochemical, small-molecule microarray, 635/667 nm fluorescence, primary screen (AID 1120); conditions: higher = more signal;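 also: probe is a biotin-tagged antibody raised against NOTCH3 rather than NOTCH3 protein; score merges spot fluorescence near 667 nm with spot signal to noise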
[4] = probe aNOTCH2 binding on compound microarray – biochemical, small-molecule microarray, 635/667 nm fluorescence, primary screen (AID 1121); conditions: higher = more signal;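 also: score merges feature fluorescence read at 667 nm with its signal to noise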
[5] = target: Carbonic anhydrase 2 (Homo sapiens) (UniProt P00918); test: compounds binding carbonic anhydrase 2 – biochemical, small-molecule microarray, Alexa647-labelled CAII, profiling panel (AID 1122); conditions: CAII-A647 binding fluorescence, higher = more signal
[6] = COS7 lysate on small-molecule microarray, probe aHis, 635 nm (AID 1123); conditions: COS7 cell lysate, fluorescence, higher = more signal;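 also: z-score combines 667nm fluorescence intensity with signal-to-noise per printed compound spot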
[7] = probe aLAP1 signal on lysate-treated microarray – cell lysate, small-molecule microarray, COS7 lysate, primary screen (AID 1124); conditions: probe aLAP1, fluorescence, higher = more signal;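 also: lysate comes from COS7 cells expressing LAP1 and is applied at 0.3 µg/mL; score merges spot fluorescence near 667 nm with signal-to-noise over triplicate slides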
[8] = tested on: Sam68 (KHDRBS1); test: compounds binding KHDRBS1 protein – biochemical, small-molecule microarray, 635 nm fluorescence, primary screen (AID 1125); conditions: higher = more signal;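 also: score merges 667 nm channel intensity with signal to noise over triplicate slides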
[9] = tested on: Chordin-like protein 2 (CHRDL2); test: compounds binding chordin-like 2 – biochemical, small-molecule microarray, 635 nm fluorescence, primary screen (AID 1126); conditions: fluorescence 635 nm, higher = more signal;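 also: printed compound slides probed with Chrdl2 protein at 4 µg/mL for 1 h at 4 C; score merges 667 nm emission intensity with signal to noise over three replicate slides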
[10] = target: Concanavalin-A (Canavalia ensiformis) (UniProt P02866); test: compounds binding concanavalin A lectin – biochemical, small-molecule microarray, Alexa647 label, 635 nm, artefact control for SMM control protein annotation, primary screen (AID 1127); conditions: ConA-A647 binding fluorescence, higher = more signal;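 also: z combines 667 nm emission intensity with signal-to-noise across three replicate slides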
[11] = compounds binding Alexa647 anti-His antibody – biochemical, small-molecule microarray, 635 nm fluorescence, artefact control for SMM control protein annotation, primary screen (AID 1128); conditions: higher = more signal;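 also: score merges feature fluorescence with signal-to-noise for each printed compound spot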
[12] = tested on: Human papillomavirus type 1a E7 protein (residues 1-88); test: HPV1a E7 small-molecule binders, primary screen, biochemical, small-molecule microarray, residues 1-88, 635 nm (AID 1129); conditions: small-molecule microarray binding, fluorescence 635 nm; higher = more signal
[13] = target: Focal adhesion kinase 1 (Homo sapiens) (UniProt Q05397); test: PTK2 protein binding on printed compound slides – biochemical, small-molecule microarray, 635/667 nm fluorescence, BSA, DTT, primary screen (AID 1130); conditions: 635 nm fluorescence, higher = more signal;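 also: composite of spot emission at 667 nm and signal to noise over triplicate slides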
[14] = tested on: Fibrinogen (Alexa647-labelled); test: Alexa647-fibrinogen binding to printed small molecules – biochemical, small-molecule microarray, 635/667 nm fluorescence, artefact control for SMM control-protein annotation, profiling panel (AID 1131); conditions: fibrinogen-A647 binding fluorescence, higher = more signal;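 also: z-score merges 667 nm fluorescence with per-spot signal-to-noise over triplicate slides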
[15] = target: Follistatin (Homo sapiens) (UniProt P19883); test: FST protein binding to printed compounds – biochemical, small-molecule microarray, 635/667 nm fluorescence, primary screen (AID 1132); conditions: 635 nm fluorescence, higher = more signal
[16] = target: Fibroblast growth factor 2 (Homo sapiens) (UniProt P09038); test: basic fibroblast growth factor binding to printed compounds – biochemical, small-molecule microarray, 635/667 nm fluorescence, primary screen (AID 1133); conditions: FGF2, fluorescence 635/667, higher = more signal
[17] = JC-1 mitochondrial potential readout, lung cancer cells – cell-based, A549, JC-1 fluorescence, basal, 24 h, 100 nL, profiling panel (AID 1138); conditions: higher = more signal;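 also: A549 lung adenocarcinoma cells under basal conditions with no added stimulus; test concentration not given here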
[18] = tested on: Lefty1; test: Lefty1 protein binding to printed compounds – biochemical, small-molecule microarray, 635/667 nm fluorescence, primary screen (AID 1139); conditions: fluorescence 635/667, higher = more signal
[19] = tested on: wheat germ agglutinin (Triticum aestivum), Alexa647-labelled; test: Alexa647-WGA lectin binding to printed small molecules – biochemical, small-molecule microarray, 635/667 nm fluorescence, artefact control for SMM control-protein annotation, profiling panel (AID 1140); conditions: WGA-A647 binding, 635 nm fluorescence, higher = more signal;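 also: score merges 667 nm feature emission with signal to noise over triplicate slides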
[20] = target: Luciferin 4-monooxygenase (Photinus pyralis) (UniProt P08659); test: inhibition of purified Photinus pyralis luciferase – biochemical, luminescence, purified enzyme, 2006 set, primary screen (AID 1141); conditions: purified firefly luciferase, SteadyGlo luminescence, 30 min; higher = more signal, called active from +8 up or from −8 down;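 also: cell-free assay with purified firefly luciferase at 100 ng per well in PBS; test concentration not given here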
Luciferin 4-monooxygenase (Photinus pyralis), sequence (P08659 whole entry, looked up): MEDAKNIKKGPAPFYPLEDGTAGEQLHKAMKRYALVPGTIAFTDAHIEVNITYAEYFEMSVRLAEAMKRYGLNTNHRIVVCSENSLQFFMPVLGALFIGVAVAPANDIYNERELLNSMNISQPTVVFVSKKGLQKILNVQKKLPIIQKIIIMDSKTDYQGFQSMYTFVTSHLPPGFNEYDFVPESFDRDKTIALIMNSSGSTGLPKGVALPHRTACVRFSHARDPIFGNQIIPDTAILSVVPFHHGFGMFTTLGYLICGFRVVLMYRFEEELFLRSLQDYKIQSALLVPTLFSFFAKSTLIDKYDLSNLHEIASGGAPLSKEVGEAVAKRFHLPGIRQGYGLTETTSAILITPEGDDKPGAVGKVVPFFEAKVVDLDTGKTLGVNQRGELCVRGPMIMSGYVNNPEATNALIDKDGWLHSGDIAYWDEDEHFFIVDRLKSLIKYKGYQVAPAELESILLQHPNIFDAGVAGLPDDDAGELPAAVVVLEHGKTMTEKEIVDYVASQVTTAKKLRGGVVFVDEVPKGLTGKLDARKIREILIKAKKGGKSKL

Focal adhesion kinase 1 (Homo sapiens), sequence (Q05397 whole entry, looked up): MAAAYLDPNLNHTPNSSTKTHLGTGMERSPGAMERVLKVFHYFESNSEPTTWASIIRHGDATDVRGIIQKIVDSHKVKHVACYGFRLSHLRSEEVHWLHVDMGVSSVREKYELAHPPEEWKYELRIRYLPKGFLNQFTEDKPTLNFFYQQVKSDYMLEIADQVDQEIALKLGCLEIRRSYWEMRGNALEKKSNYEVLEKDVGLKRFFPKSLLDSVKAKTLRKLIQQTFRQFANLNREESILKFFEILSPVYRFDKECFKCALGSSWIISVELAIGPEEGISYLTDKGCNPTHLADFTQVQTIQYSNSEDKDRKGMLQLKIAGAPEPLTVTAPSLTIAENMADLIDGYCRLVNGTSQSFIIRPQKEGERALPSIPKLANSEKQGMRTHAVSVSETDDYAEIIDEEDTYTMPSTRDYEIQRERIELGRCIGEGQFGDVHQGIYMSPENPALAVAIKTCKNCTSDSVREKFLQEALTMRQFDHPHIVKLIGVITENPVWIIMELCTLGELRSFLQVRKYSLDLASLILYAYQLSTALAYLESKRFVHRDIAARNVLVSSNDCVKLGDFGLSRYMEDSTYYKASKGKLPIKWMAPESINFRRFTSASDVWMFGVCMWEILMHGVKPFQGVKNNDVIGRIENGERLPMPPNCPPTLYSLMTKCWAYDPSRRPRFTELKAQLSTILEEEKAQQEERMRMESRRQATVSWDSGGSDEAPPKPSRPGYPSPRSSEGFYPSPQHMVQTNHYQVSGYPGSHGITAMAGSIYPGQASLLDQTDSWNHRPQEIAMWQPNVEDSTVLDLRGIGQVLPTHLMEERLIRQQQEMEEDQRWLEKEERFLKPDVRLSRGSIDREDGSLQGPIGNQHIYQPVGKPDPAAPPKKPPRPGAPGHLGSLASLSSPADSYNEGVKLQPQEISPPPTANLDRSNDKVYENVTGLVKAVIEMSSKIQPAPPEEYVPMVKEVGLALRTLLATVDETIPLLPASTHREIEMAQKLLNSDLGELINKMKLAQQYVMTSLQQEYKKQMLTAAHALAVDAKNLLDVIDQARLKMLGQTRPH
Fibroblast growth factor 2 (Homo sapiens), sequence (P09038 whole entry, looked up): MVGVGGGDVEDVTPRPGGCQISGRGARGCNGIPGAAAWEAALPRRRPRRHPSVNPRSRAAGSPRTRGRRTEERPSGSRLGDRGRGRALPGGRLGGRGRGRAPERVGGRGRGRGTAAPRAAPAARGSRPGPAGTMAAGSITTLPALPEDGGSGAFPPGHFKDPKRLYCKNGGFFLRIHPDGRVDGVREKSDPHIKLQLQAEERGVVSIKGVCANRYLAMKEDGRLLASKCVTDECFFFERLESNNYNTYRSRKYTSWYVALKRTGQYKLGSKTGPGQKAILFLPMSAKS
Concanavalin-A (Canavalia ensiformis), sequence (P02866 whole entry, looked up): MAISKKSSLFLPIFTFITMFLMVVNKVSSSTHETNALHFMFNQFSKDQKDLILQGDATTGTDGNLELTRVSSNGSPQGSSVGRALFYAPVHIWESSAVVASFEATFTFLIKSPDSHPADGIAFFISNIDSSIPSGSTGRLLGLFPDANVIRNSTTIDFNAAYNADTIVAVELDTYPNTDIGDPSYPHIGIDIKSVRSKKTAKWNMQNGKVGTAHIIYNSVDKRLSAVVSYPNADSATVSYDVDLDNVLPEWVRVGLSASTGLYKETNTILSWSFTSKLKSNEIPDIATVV
Albumin (Bos taurus), sequence (P02769 whole entry, looked up): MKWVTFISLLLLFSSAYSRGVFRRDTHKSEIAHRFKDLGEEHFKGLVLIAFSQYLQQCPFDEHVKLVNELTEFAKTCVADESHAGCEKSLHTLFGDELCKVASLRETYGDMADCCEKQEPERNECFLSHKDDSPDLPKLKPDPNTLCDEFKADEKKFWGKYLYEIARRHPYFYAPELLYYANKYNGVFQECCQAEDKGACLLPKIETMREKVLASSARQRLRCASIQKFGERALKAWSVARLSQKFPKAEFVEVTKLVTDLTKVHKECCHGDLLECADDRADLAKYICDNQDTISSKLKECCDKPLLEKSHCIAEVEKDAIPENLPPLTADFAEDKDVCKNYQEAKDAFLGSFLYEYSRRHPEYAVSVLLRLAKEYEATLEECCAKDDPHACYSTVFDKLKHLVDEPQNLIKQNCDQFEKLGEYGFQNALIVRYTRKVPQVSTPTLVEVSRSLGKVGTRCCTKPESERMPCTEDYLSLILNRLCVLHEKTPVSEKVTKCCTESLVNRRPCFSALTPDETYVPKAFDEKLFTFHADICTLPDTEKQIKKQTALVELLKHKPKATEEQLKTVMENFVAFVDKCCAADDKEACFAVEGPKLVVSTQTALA
Follistatin (Homo sapiens), sequence (P19883 whole entry, looked up): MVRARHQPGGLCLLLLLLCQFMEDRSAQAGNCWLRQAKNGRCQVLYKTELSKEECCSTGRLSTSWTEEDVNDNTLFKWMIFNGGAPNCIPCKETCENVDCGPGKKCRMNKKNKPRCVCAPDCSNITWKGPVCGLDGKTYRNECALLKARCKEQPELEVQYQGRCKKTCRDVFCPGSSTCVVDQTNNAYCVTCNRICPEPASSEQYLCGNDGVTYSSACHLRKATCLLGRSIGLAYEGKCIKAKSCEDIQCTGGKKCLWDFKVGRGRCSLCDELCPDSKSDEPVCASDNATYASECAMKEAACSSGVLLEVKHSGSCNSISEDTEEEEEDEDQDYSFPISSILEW

SMILES	composite z-score [1]	composite Z-score [2]	composite z-score [3]	composite z-score [4]	composite z-score [5]	composite z-score [6]	composite z-score [7]	composite z-score [8]	composite z-score [9]	composite z-score [10]	composite z-score [11]	composite z-score [12]	composite z-score [13]	composite z-score [14]	composite z-score [15]	composite z-score [16]	z-score [17]	composite z-score [18]	composite z-score [19]	z-score [20]
C=CC[C@]1(C(=O)N2CCCCC2)N=C(c2ccc(OCCCO)cc2)O[C@H]1c1ccccc1N=[N+]=[N-]	0.947	0.103 (inactive)	0.486	0.284	0.789	2.81	0.941	1.3	-0.154	1.13	2.94	1.26	0.426	1.01	1.4	1.55	-0.591	1.48	1.37	-10 (active)
C=CCOC(=O)[C@@H]1[C@H]2C(=O)O[C@H](c3ccccc3)[C@H](c3ccccc3)N2[C@H](c2ccc(OCCOC(=O)[C@H]3C[C@H]4C(=O)N[C@@H](CCCCNC(C)=O)C(=O)N4[C@H]3c3ccc(O)cc3)cc2)[C@@]12C(=O)Nc1ccc(I)cc12	-0.239	0.396 (inactive)	0.0222	-0.0662	0.374	0.877	0.278	1.28	1.15	0.499	1.21	0.894	-0.145	0.852	1.08	1.7	-0.815	1.08	0.115	-0.608 (inactive)
CC(C)C[C@@H]1NC(=O)[C@H]2C[C@@H](C(=O)NCCCCCC[N+](C)(C)C)[C@@H](c3ccc(O)cc3)N2C1=O	0.34	0.448 (inactive)	-0.126	-0.164	0.717	0.439	0.102	-0.907	0.362	0.452	2.28	-0.194	-0.188	-1.44	1.16	0.839	-0.603	0.467	0.952	0.779 (inactive)
CSCC[C@@H]1NC(=O)CC=C[C@@H](C)COC(=O)[C@H](CCSC)NC(=O)CC=C[C@@H](C)COC1=O	-0.767	0.559 (inactive)	-0.205	-0.135	-0.342	-0.45	-0.524	-0.32	1.39	-0.796	-0.158	-0.111	-0.388	0.017	0.129	0.296	1.01	0.531	-0.725	-0.731 (inactive)
C=CC[C@]1(C(N)=O)N=C(c2ccc(OCCCO)cc2)O[C@H]1c1ccccc1CN=[N+]=[N-]	1.05	0.221 (inactive)	-0.0502	-0.0785	0.856	2.69	0.623	1.11	-0.63	0.885	3.2	0.928	0.409	1.01	0.653	-0.373	0.766	-0.484	1.43	-1.47 (inactive)
